Test results from PubChem BioAssay.
Calls of active or inactive are those of the source. Unless noted, no rule for the calls is given here.

Assays:
[1] = test system: XIP peptide (Xip251-270) binding; assay: XIP fragment 251-270 binding compounds – biochemical, small-molecule microarray, fluorescence 635/667 nm, 0.1 µg/mL protein, primary screen (AID 1182); details: fluorescent protein binding, 635 nm, higher = more signal, called active from +8 up or from −8 down
[2] = test system: XIP peptide (Xip251-270); assay: compounds binding XIP fragment 251-270 – biochemical, small-molecule microarray, fluorescence 635/667 nm, 0.5 µg/mL protein, primary screen (AID 1183); details: fluorescence 635 nm, higher = more signal
[3] = blood-stage malaria parasite viability loss – strain 3D7, DAPI fluorescence, 100 nL, primary screen (AID 1184);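 also: parasites grown inside human red blood cells in medium with human serum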; details: P. falciparum 3D7 growth, 3 d, higher = more signal
[4] = target: Homeobox protein Hox-A13 (Mus musculus) (UniProt Q62424); assay: disruptors of Hoxa13 oligonucleotide interaction – biochemical, fluorescence polarization, labeled oligonucleotide, primary screen (AID 1185); details: Hoxa13:DNA binding, 15 min, higher = more signal, called active from +8 up or from −8 down
Chain of Homeobox protein Hox-A13 (Mus musculus) (Q62424 whole entry, looked up): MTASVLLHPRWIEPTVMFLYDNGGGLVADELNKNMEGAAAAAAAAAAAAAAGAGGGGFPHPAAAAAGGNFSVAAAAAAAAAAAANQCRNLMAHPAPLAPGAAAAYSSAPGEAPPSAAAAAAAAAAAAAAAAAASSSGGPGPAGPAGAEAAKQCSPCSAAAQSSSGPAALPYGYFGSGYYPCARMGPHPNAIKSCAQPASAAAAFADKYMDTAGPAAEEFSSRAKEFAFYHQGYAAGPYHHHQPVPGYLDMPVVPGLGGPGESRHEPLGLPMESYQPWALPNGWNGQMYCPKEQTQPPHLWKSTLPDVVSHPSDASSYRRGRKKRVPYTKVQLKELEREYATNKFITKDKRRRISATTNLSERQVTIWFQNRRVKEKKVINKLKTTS

[5] = blockers of DNA damage checkpoint Chk1 activation – imaging, HeLa, hydroxyurea, phospho-Chk1 antibody, percent positive cells, primary screen (AID 1186); details: hydroxyurea-induced phospho-Chk1 immunofluorescence imaging, higher = more signal
[6] = blockers of DNA damage checkpoint Chk1 activation – imaging, HeLa, hydroxyurea, phospho-Chk1 nuclear intensity, primary screen (AID 1187); details: hydroxyurea-induced phospho-Chk1 immunofluorescence imaging, higher = more signal

Compound	composite z-score [1]	composite z-score [2]	z-score [3]	z-score [4]	z-score [5]	z-score [6]
CCCN1C(=O)[C@@]2(c3ccc([N+](=O)[O-])cc3)CC(=O)N(C3CCCCC3)[C@@H]2c2ccc(CO)cc21	-0.403 (inactive)	0.107	0.069	-1.26 (inactive)	0.257 (inactive)	0.105 (inactive)
C[C@@]1([C@@H](NS(=O)(=O)c2cccc3cccnc23)c2ccc(-c3ccccc3)cc2)C[C@H]1C1CCCCC1	0.648 (inactive)	-0.209	-0.748	2.32 (inactive)	1.42 (inactive)	0.534 (inactive)
CC(C)C[C@@H]1NC(=O)[C@@H]2C[C@H](C(=O)NCCCCCCNC(=O)CS)[C@H](c3ccc(O)cc3)N2C1=O	3.03 (inactive)	0.843	-1.19	-2.01 (inactive)	-0.265 (inactive)	-0.1 (inactive)
C=C(C(=O)CC[C@@H](OC(=O)c1ccccc1-c1ccccc1C(=O)O)c1ccc(OCCO)cc1)C(C)C	-0.206 (inactive)	0.568	-2.12	-5.47 (inactive)	0.468 (inactive)	0.59 (inactive)
COC(=O)[C@H]1N=C(c2ccc(OCCCO)cc2)O[C@H]1c1ccccc1N=[N+]=[N-]	0.363 (inactive)	0.75	-2.1	-4.13 (inactive)	-0.0771 (inactive)	0.193 (inactive)
COc1ccc([Si](C)(C)[C@@H]2[C@@H](CC(=O)N(CCO)Cc3ccccc3)O[C@]3(C(=O)N(Cc4cccc(I)c4)c4ccccc43)[C@H]2C)cc1	0.479 (inactive)	0.252	-2.86	-1.79 (inactive)	0.55 (inactive)	0.828 (inactive)
COc1cc(Cc2cc3c(c(CCc4ccccc4)n2)[Si](C(C)C)(C(C)C)O[C@H]3c2ccccc2)cc(OC)c1OC	0.41 (inactive)	0.202	0.578	-5.59 (inactive)	-0.167 (inactive)	-0.286 (inactive)
COCCOC(=O)N1C(=O)[C@@]2(c3cc(C#CCCO)ccc31)[C@H](C(=O)N1CCN(c3ncccn3)CC1)[C@H]1C(=O)O[C@H](c3ccccc3)[C@H](c3ccccc3)N1[C@@H]2c1ccc(OCCO)cc1	0.472 (inactive)	0.838	-2.04	0.211 (inactive)	-0.0621 (inactive)	-0.0646 (inactive)
O=C(NC1CC1)[C@@H]1c2ccccc2C(=O)N(C2CCCCC2)[C@H]1c1ccc(CO)cc1	0.969 (inactive)	0.647	-1.1	-3.16 (inactive)	-0.312 (inactive)	-0.617 (inactive)
NCCCCCCNC(=O)[C@@H]1C[C@@H]2C(=O)NCC(=O)N2[C@@H]1c1cccc(OCCO)c1	0.592 (inactive)	0.354	0.418	-1.96 (inactive)	0.13 (inactive)	0.118 (inactive)
CCCC1(C(=O)OC)C=C2C(=C(C(C)C)C(=O)C2C)CN1 (configuration not stated)	-0.275 (inactive)	-0.619	0.77	-6.18 (inactive)	0.493 (inactive)	0.473 (inactive)
CC(=O)NCCCC[C@@H]1NC(=O)[C@H]2C[C@@H](C(=O)O)[C@@H](c3cccc(OCCO)c3)N2C1=O	1.31 (inactive)	0.806	-0.48	-2.31 (inactive)	0.165 (inactive)	-0.347 (inactive)
CC1(C)OB(/C=C\CC(OC(=O)c2ccncc2)c2ccccc2)OC1(C)C (configuration not stated)	0.258 (inactive)	0.478	0.78	-3.16 (inactive)	0.301 (inactive)	0.415 (inactive)
COC(=O)[C@@]1(Cc2ccc(F)cc2)[C@H]2c3cc(C(=O)N4CCCC4)n(Cc4ccc(OC(F)(F)F)cc4)c3C[C@H]2CN1C(=O)c1ccccc1	0.124 (inactive)	0.267	0.096	-3.8 (inactive)	1.06 (inactive)	0.639 (inactive)
COCCOC(=O)N1C(=O)[C@@]2(c3cc(C#CC4(O)CCCCCC4)ccc31)[C@H](C(N)=O)[C@H]1C(=O)O[C@H](c3ccccc3)[C@H](c3ccccc3)N1[C@@H]2c1ccc(OCCO)cc1	1.56 (inactive)	0.73	-1.62	-0.51 (inactive)	-0.0908 (inactive)	-0.524 (inactive)
C=C[C@H](C)[C@@H](OC(=O)Nc1ccc(SC)cc1)c1ccc(OCCO)cc1	-0.0975 (inactive)	-0.0208	-0.526	-4.53 (inactive)	-0.328 (inactive)	-0.809 (inactive)
CN(C)CCCCNC(=O)[C@H]1C[C@H]2C(=O)N[C@@H](CCCCN(C)C)C(=O)N2[C@H]1c1ccc(O)cc1	0.0043 (inactive)	0.269	-0.435	0.0335 (inactive)	-1.63 (inactive)	-1.46 (inactive)
COc1cc2c(cc1O)C(C)N(Cc1sc3ccccc3c1Cl)CC2 (configuration not stated)	-0.173 (inactive)	0.547	-1.37	-3.39 (inactive)	-0.632 (inactive)	-0.817 (inactive)
CC(C)Cc1ccc(CN2CC[C@@H](NC(=O)c3ccccc3)C2)cc1	0.321 (inactive)	0.447	-1.68	-1.52 (inactive)	-0.681 (inactive)	-0.744 (inactive)
O=C1C2C=CC(C(O)C(c3ccccc3)c3ccccc3)N(Nc3ccccc3F)C2C(=O)N1c1ccccc1 (configuration not stated)	0.814 (inactive)	0.768	-0.373	-2.65 (inactive)	0.837 (inactive)	0.29 (inactive)
[N-]=[N+]=NCc1ccccc1C[C@]1(C(=O)N2CCCCC2)COC(c2ccc(OCCCO)cc2)=N1	-0.061 (inactive)	0.652	-2.29	-6.04 (inactive)	-0.749 (inactive)	-0.928 (inactive)
C=CCC(OC(C)=O)[C@@H]1[C@@H](N(Cc2ccc(-c3ccccc3)cc2)C(=O)Cc2ccc(OC)cc2)c2cc(OCCCO)ccc2N1C(=O)c1ccc2ccccc2c1 (some centres not stated)	-0.965 (inactive)	-0.0698	-2.9	-1.72 (inactive)	0.443 (inactive)	0.209 (inactive)
COC(=O)[C@@]1(Cc2ccc(F)cc2)[C@H]2c3cc(C(=O)N4CCCC4)n(Cc4ccc(C(F)(F)F)nc4)c3C[C@H]2CN1C(=O)c1ccccc1	0.216 (inactive)	0.602	-0.532	-3.29 (inactive)	0.278 (inactive)	0.554 (inactive)
COCCOC(=O)N1C(=O)[C@@]2(c3cc(C#CC4=CCCCC4)ccc31)[C@H](C(=O)N1CCCCCCC1)[C@H]1C(=O)O[C@H](c3ccccc3)[C@H](c3ccccc3)N1[C@@H]2c1ccccc1OCCO	0.502 (inactive)	0.712	-2.04	3.21 (inactive)	-0.245 (inactive)	-0.178 (inactive)
COC(=O)Cn1c(C(=O)N(C)C)cc2c1C[C@H]1CN(C(=O)c3ccccc3)[C@@](Cc3ccccc3)(C(=O)OC)[C@@H]21	-0.0872 (inactive)	0.661	0.645	-4.29 (inactive)	-0.12 (inactive)	0.286 (inactive)
[N-]=[N+]=NCc1ccccc1[C@H]1OC(c2ccc(OCCCO)cc2)=N[C@@]1(Cc1ccccc1N=[N+]=[N-])C(=O)O	0.107 (inactive)	0.76	0.58	-4.41 (inactive)	-0.0666 (inactive)	0.194 (inactive)
COc1ccc(C(O)C2C=CC3C(=O)N(c4ccccc4)C(=O)C3N2Nc2ccccc2F)c2ccccc12 (configuration not stated)	1.56 (inactive)	0.795	0.482	-3.14 (inactive)	0.0395 (inactive)	-0.3 (inactive)
